Records with an inconclusive call do not appear. Entries that show only a call come without a potency. The source made the active and inactive calls. Calls follow the shape of the full dose curve.
Assay: p53 small molecule agonists, cell-based qHTS assay with rat liver microsomes (AID 1963578)
In short: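 Agonist mode in p53RE-bla reporter cells, with compounds co-incubated 16 h at 37 C alongside 0.5 mg/mL rat liver microsomes and 0.5 mg/mL NADPH (final), followed by a 2 h LiveBLAzer detection step.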

Compound | Potency
Cc1ccc(C(C)(C)O)cc1 | inactive
CSc1cnccn1 | inactive
CC(=O)CC(C)(C)C1CCCCC1 | inactive
CNC(=O)c1c(I)c(NC(C)=O)c(I)c(C(=O)O)c1I | inactive
CC(CO)CO | inactive
O=S(=O)(O)CC(O)CCl (configuration not stated) | inactive
C=CCCC(=O)/C=C/C1C(C)=CCCC1(C)C (configuration not stated) | inactive
c1ccc2ncccc2c1 | inactive
O=C(O)CCc1ccccc1 | inactive
CCC/C=C/CO | inactive
CCCCCCS | inactive
COC(=O)N[C@H](C(=O)N[C@@H](Cc1ccccc1)[C@@H](O)CN(Cc1ccc(-c2ccccn2)cc1)NC(=O)[C@@H](NC(=O)OC)C(C)(C)C)C(C)(C)C | inactive
CCCO[Si](OCCC)(OCCC)OCCC | inactive
O=C1OC(=O)C2CC=CCC12 (configuration not stated) | inactive
CCCOCCOCCO | inactive
CC(C)(O)C(=O)O | inactive
CCOC(/C=C(\C)CCC=C(C)C)OCC | inactive
Oc1ccc(/C=C/c2cc(O)cc(O)c2)cc1 | inactive
O=S(=O)(O)c1cccc2ccccc12 | inactive
C1CCSC1 | inactive
NC(=Nc1ccccc1)Nc1ccccc1 | inactive
Cc1oc(C)c(C(=O)Nc2ccccc2)c1C | inactive
CCC(C)(C)CC | inactive
CC(=O)CC(=O)Nc1ccc2[nH]c(=O)[nH]c2c1 | inactive

Compound | Potency
Cc1ccc(C(=O)Nc2ccc(S(=O)(=O)O)c3cc(S(=O)(=O)O)cc(S(=O)(=O)O)c23)cc1NC(=O)c1cccc(NC(=O)Nc2cccc(C(=O)Nc3cc(C(=O)Nc4ccc(S(=O)(=O)O)c5cc(S(=O)(=O)O)cc(S(=O)(=O)O)c45)ccc3C)c2)c1 | inactive
CCCCCCCC(=O)N(C)C | inactive
CN1N=C(C(N)=O)CCC1=O | inactive
NCCNCCO | inactive
O=C(c1ccc(O)cc1O)c1ccc(O)cc1O | inactive
C1CCC(SSC2CCCCC2)CC1 | inactive
CO[C@H]1C=CO[C@@]2(C)Oc3c(C)c(O)c4c(O)c(c(/C=N/N5CCN(C)CC5)c(O)c4c3C2=O)NC(=O)/C(C)=C\C=C[C@H](C)[C@H](O)[C@@H](C)[C@@H](O)[C@@H](C)[C@H](OC(C)=O)[C@@H]1C | inactive
COc1cc(OC)nc(O[C@H](C(=O)O)C(OC)(c2ccccc2)c2ccccc2)n1 | inactive
NS(=O)(=O)c1cc2c(cc1C(F)(F)F)NC(Cc1ccccc1)NS2(=O)=O (configuration not stated) | inactive
Cc1cccc(Cl)c1 | inactive
O=Cc1ccc([N+](=O)[O-])cc1 | inactive
CO[C@@H]1[C@@H](O[C@@H]2O[C@H](C)[C@@H](O[C@H]3C[C@@](C)(O)[C@@H](O)[C@H](C)O3)[C@H](N(C)C)[C@H]2O)[C@@H](CC=O)C[C@@H](C)[C@@H](O[C@@H]2CC[C@H](N(C)C)[C@@H](C)O2)/C=C/C=C/C[C@@H](C)OC(=O)C[C@H]1OC(C)=O | inactive
O=C(O)CONC(=O)c1ccccc1 | inactive
CC(C)=CCCC(C)O (configuration not stated) | inactive
COc1ccc2c(c1)CCCC2=O | inactive
COc1ccc(C(=O)NCc2ccc(OCCN(C)C)cc2)cc1OC | inactive
CCCCCCCCCCCCCCCCCCOCC(O)CO (configuration not stated) | inactive
CCCCCCCCS | inactive
CCCC(=O)OCc1ccccc1 | inactive
O=C(Nc1ccc(Cl)cc1)Nc1ccc(Cl)c(Cl)c1 | inactive
CC1=CC[C@@H](C(C)(C)O)CC1 | inactive
CC(C)(c1ccccc1)c1ccc(Nc2ccc(C(C)(C)c3ccccc3)cc2)cc1 | inactive
CC(C)(C)c1ccc(O)c(O)c1 | inactive

— PubChem BioAssay (Tox21)
